Many of the other results were omitted from the sample, so hits are more common in it than they were.
mcGAS RapidFire – mouse cGAS inhibition by mass spec. 0.18% of 130,000 active. inhibition, % at 12.5 µM. recombinant mouse cGAS, cGAMP by RapidFire MS. Q8C6L5;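 active = inhibition of cGAS enzyme activity at or above 60%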;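 note: enzyme stimulated by 45 bp dsDNA with ATP and GTP substrates; cGAMP share of summed cGAMP plus half ATP and half GTP signals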
Target sequence (Q8C6L5 whole entry, looked up): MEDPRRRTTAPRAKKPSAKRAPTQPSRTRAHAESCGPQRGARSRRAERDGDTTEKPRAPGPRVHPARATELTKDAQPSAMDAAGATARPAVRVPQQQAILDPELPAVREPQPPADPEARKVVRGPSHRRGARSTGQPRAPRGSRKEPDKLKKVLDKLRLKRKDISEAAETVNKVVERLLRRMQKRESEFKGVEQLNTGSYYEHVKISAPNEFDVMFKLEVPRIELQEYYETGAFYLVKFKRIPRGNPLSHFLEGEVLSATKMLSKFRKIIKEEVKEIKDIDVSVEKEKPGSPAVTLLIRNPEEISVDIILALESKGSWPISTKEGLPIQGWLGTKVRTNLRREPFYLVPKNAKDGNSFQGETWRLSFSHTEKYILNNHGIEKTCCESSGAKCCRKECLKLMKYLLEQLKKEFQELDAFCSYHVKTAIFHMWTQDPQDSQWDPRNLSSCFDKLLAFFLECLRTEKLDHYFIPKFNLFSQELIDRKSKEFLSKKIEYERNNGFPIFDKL
Numbers without * were called inactive; ! = not confirmed by another sample.

SMILES	mcGAS RapidFire
CCn1c(C2CCCNC2)nn(Cc2cc(=O)n3cc(C)sc3n2)c1=O (configuration not stated)	-5.9
NC(=S)N=Nc1ccc(NN=C(N)N)cc1	78.8*
Cc1cc(C)n(CC(C)CNC(=O)N2CC3CC4CC(C3)CC2C4)n1 (configuration not stated)	-11.5
CC(C)c1nnc2n1CCN(C1CCCc3ccccc31)C2 (configuration not stated)	-3.2
NC(=O)c1c(NC(=O)CN2CCOCC2)sc2c1CCC2	-7.9
N#CC(NC(=O)CC(c1ccccc1)C(F)(F)F)c1ccsc1 (configuration not stated)	-25.2
COc1ccc(CNC(=O)Cn2c(=O)c3c(ncn3C)n(C)c2=O)cn1	-6.0
O=C(c1cccc(COc2ccc3ccccc3c2)c1)N1CCOCC1	-6.5
CN(Cc1cnc2nc(N)nc(N)c2n1)c1ccc(C(=O)N[C@@H](CCC(=O)O)C(=O)O)cc1	23.7
C/C(=N/Nc1nc(Cl)c(C#N)c(Cl)c1Cl)c1ccc(N)cc1	39.2
CC(C)(C)C(=O)CSc1nc2ccsc2c(=O)n1-c1ccccc1	-2.9
C=CCNc1ccccc1C(=O)NCCN1CCNC1=O	-1.1
SCc1nc2c3ccccc3ncn2n1	95.3*
Cc1ccc(-c2cnc(CCC(=O)N3CCc4ccccc4C3)o2)cc1C	78.0*
CC[n+]1c(-c2ccccc2)c2cc(N)ccc2c2ccc(N)cc21	97.1*!
O=c1c(-c2ccccc2)coc2cc(O)cc(O)c12	86.0*
CCCCc1cc(=O)[nH]c(-c2ccc(CN3CCN(C(=O)N(C)C)CC3)cc2)n1	10.1
Cc1c2cccn2cc[n+]1CC(=O)c1ccccc1	-2.5
Cc1cc(-c2cc(=O)[nH]c(-c3ccc(CN4CCN(C)CC4)cc3)n2)c(C)o1	70.9*
CCC(=O)Nc1cc(S(=O)(=O)N2CCOCC2)ccc1C	-0.9
COc1ccc(OC)c(-c2cc(C(=O)N3CCN(C4CCCCC4)CC3)n(C)n2)c1	-4.4
COc1ccc(-n2ncc(Oc3ccc(Cl)c(C)c3)c(Nc3ccc(C(=O)O)cc3)c2=O)cc1	-7.9
Cc1ccc(NS(=O)(=O)c2cnc3c(c2)c(=O)n(C)c(=O)n3C)c(Br)c1	9.0
COc1ccc(CN2CCN(Cc3cnn(C)c3)CC2CCO)c(C)c1C (configuration not stated)	-1.8
Cc1cc(N2C(=O)c3oc4ccccc4c(=O)c3C2c2cccc(Cl)c2)no1 (configuration not stated)	-1.5
SMILES	mcGAS RapidFire
Cc1nc2c3ccccc3ncn2n1	-2.0
CC(C1CC1)N(C)C(=O)c1cccc(S(=O)(=O)N(C)C)c1 (configuration not stated)	-5.1
CC1C(c2ccccc2)=[N+]([O-])C(C)(c2ccc(F)cc2)N1O (configuration not stated)	-8.6
c1ccc(-n2ncc(CN3CCOc4ccccc43)n2)cc1	-4.6
O=C1/C(=C\c2cccnc2)CSc2ccc(Br)cc21	5.8
Cn1nnnc1SCCNC(=O)CN1CCOc2ccccc2C1	-15.7
O=c1[nH]c2c(-c3nc4ccccc4s3)c(O)cn2c2sc3c(c12)CCCC3	-8.2
S=c1nccc(-c2ccccc2)[nH]1	74.4*
Cc1cc(C)n2nc(C)c(C(=O)NC3C4CCCC3CN(C3CC3)C4)c2n1 (configuration not stated)	-3.2
Cc1cc(C)n(-c2ccc(NC(=O)C3CCN(Cc4ccncc4)CC3)cc2)n1	0.4
Cc1cc(Cl)ccc1N=Cc1nc(-c2ccccc2F)oc1O	-2.5
Cc1ccc(OCCN2CCC2(C)C(=O)NCCCN2CCCC2=O)cc1 (configuration not stated)	-4.1
Cc1cnn(CCNC(C)CC(=O)Nc2ccccc2)c1 (configuration not stated)	-8.1
O=C1C=CC(=O)N1c1ccccc1	-6.4
N#CCC(=O)Nc1sc2c(c1C(N)=O)CCCC2	91.0*
COc1ccc(C(C)=O)cc1CC(=O)NC(CN(C)C)c1ccccc1 (configuration not stated)	6.0
Cc1cc(N2C(=O)c3oc4ccc(F)cc4c(=O)c3C2c2cccc([N+](=O)[O-])c2)no1 (configuration not stated)	-8.5
COC(=O)c1c(N)sc2c1CCCC2	-1.7
CCn1c(C2CCCNC2)nn(Cc2cc(OC)ccn2)c1=O (configuration not stated)	60.9*!
Cc1ccc(Cl)cc1N1CCN(Cc2nc(-c3ccccn3)no2)CC1	-6.0
CC(C)c1cc(-c2nnc3sc(-c4cccnc4)nn23)n[nH]1	-4.8
COc1ccnc(Cn2nc(C3CCNCC3)n(-c3ccccc3)c2=O)c1	4.8
CC(=O)NCCC(=O)N1CCCc2cc(Br)cc(F)c21	-16.5
CCOCCOC(=O)C1=C(C)N(CC)C(=O)NC1c1ccc([N+](=O)[O-])cc1 (configuration not stated)	98.2*
CCOC(=O)CCC(=O)O[C@H]1[C@H](O[C@@H]2[C@@H](C)[C@H](O[C@H]3C[C@@](C)(OC)[C@@H](O)[C@H](C)O3)[C@@H](C)C(=O)O[C@H](CC)[C@@](C)(O)[C@H](O)[C@@H](C)C(=O)[C@H](C)C[C@@]2(C)O)O[C@H](C)C[C@@H]1N(C)C	-7.2
SMILES	mcGAS RapidFire
COc1ccc(C)cc1CN1CCN(C(=O)Nc2cccnc2)CC1	-19.0
O=C(/C=C/c1ccncc1)NC1CS(=O)(=O)CC1N1CCCCC1 (configuration not stated)	-52.9
CC(=O)Nc1ccc(C(=O)Nc2ccc(S(=O)(=O)N3CCCC3)cc2)s1	-11.0
O=C1NC(=S)SC1=Cc1cccnc1	19.0
CCC(c1cccnc1)N(C)Cc1ccc(NC(C)=O)cc1 (configuration not stated)	-10.1
CC1(CCC(=O)N2CCC(Sc3ccc(F)cc3)CC2)CCC(=O)N1 (configuration not stated)	-1.2
O=C(CCC1CCN(Cc2cccc3c2oc2ccccc23)CC1)N1CCCC1	1.8
Cc1ccc(C(=O)N2CCC(c3n[nH]c(=O)n3-c3ccccc3)CC2)s1	-0.5
CCn1c(O)c(C(C)=NCC2CCCCC2)c(=O)n(CC)c1=S	-6.4
COC(=O)c1nc2n(n1)-c1ccccc1S(=O)(=O)N2	91.3*
CC(C)Cc1cc(-c2nn3c(-c4cnccn4)nnc3s2)n[nH]1	87.5*
Cc1ccc2n1CCn1cc(-c3ccccc3)cc1-2	77.4*
CCn1nc(C)c(C(=O)N2CCCC3(CC2)CNC(=O)O3)c1C (configuration not stated)	-11.5
O=C1Nc2ccc(Br)cc2C1=NN=C1CC(c2ccccc2)N=N1 (configuration not stated)	0.6
C1CN(CC23CCC4CC(CC(C4)C2)C3)CCO1	-15.8
O=S1(=O)c2cccc3cccc(c23)N1Cc1cccc2ccccc12	-11.2
CC(C)=NOC(C)C(=O)N1CCC2(CC1)CC(=O)c1cc(C)c(C)cc1O2 (configuration not stated)	-11.7
CC(C)N(CCc1ccccc1)C(=O)CS(C)(=O)=O	-20.5
O=S(=O)(CCC1CCCO1)NC1CC1c1cccc(Cl)c1 (configuration not stated)	-46.2
C=C(Br)Cn1c(C(F)(F)F)nc2ccccc21	-8.4
O=c1c(O)c(-c2ccc(O)cc2)oc2cc(O)cc(O)c12	10.9
N#CC(NC(=O)c1[nH]ncc1Br)c1cccc(Cl)c1 (configuration not stated)	-16.9
Cc1ccc(NC(=O)c2ccc(Br)o2)c(Br)c1	-5.0
Cc1ncc(CN2CCOC(CCNC(=O)NC(C)C)C2)[nH]1 (configuration not stated)	-3.7
Nc1nc2[nH]cc(CCc3ccc(C(=O)N[C@H](CCC(=O)O)C(=O)O)cc3)c2c(=O)[nH]1	4.7
SMILES	mcGAS RapidFire
O=C(Nc1ccccc1F)C1CSCN1C(=O)COc1ccc(F)cc1F (configuration not stated)	-2.7
CC1C(c2cccs2)=[N+]([O-])C(C)(c2ccc(Br)cc2)N1O (configuration not stated)	-18.6
O=c1cc(CCn2cccn2)nc(-c2ccc(CN3CCC[C@@H]3CO)cc2)[nH]1	89.0*
O=c1[nH]c2c(-c3ccccc3)c(O)cn2c2c1sc1ccccc12	70.4*
O=c1oc2ccc(O)cc2s1	1.0
CCN(Cc1nc2cc(Cl)ccc2c(=O)[nH]1)C(=O)CCc1ccc(C)c(Cl)c1	-5.9
